Test [1] deals with Lysosomal acid glucosylceramidase (Homo sapiens) (UniProt P04062). Briefly: Glucocerebrosidase-p2 (AID 348; in the data active = potency below about 10 µM; also: potency is read from the fitted curve at half-maximal effect). To be noted: purified GBA, blue fluorogenic substrate, 40 min. In short, it runs like this: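 Normal human glucocerebrosidase (0.2 nM) with blue fluorogenic substrate (80 uM final) in citrate/phosphate pH 5.9 with 10mM sodium taurocholate, 0.01% tween-20; 40 min RT, NaOH/glycine stop; fluorescence Ex 365/Em 440; AC50 from a titration from 0.6 nM upwards.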
Lysosomal acid glucosylceramidase (Homo sapiens), sequence (P04062 whole entry, looked up): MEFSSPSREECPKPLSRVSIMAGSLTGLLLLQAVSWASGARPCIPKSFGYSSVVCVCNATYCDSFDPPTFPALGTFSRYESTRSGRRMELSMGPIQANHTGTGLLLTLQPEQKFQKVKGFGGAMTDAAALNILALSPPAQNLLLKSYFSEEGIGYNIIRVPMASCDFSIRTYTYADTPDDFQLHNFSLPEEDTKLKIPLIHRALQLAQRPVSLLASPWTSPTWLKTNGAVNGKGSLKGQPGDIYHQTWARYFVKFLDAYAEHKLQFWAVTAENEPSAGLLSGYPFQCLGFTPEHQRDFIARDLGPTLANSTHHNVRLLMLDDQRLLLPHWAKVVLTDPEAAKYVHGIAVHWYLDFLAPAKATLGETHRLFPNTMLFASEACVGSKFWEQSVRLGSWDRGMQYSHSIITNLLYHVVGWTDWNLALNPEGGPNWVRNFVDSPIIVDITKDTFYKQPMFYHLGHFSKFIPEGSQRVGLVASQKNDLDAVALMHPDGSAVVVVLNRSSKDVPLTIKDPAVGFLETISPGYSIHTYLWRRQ

Test [2] is described as follows: AP1 Signaling Pathway (AID 357).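 Also: ME-180 reporter cells stimulated with EGF at its EC50 level; % is scaled to controls: 0 for no effect and ±100 for the full control effect.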 To be noted: ME-180 AP-1-bla reporter, EGF-induced, beta-lactamase ratio, 5 h; at 7.69 µM (top of the series) unless noted. In a few lines: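 A ratiometric CCF4 readout (405 nm excitation; 460 and 530 nm emission) quantified AP-1-driven beta-lactamase in ME-180 cells after 5 h with compound and EC50 EGF; AC50 values were derived for activators and inhibitors.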

In test [3] the target is Cytochrome P450 1A2 (Homo sapiens) (UniProt P05177). Kind of test: p450-cyp1a2 (AID 410; calls by dose curve; also: potency is read from the fitted curve at half-maximal effect;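 as to activity change, negative = inhibition: -100% = full effect of reference inhibitor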). To be noted: recombinant CYP1A2, luciferin-ME demethylation, luminescence; series mostly up to 57 µM. In short, it runs like this: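 O-Demethylation of luciferin 6' methyl ether by human CYP1A2 is monitored as luciferase luminescence. Substrate sits at Km (100uM); enzyme is 20nM. Values are scaled to 57 uM furafylline as maximal inhibition.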
Cytochrome P450 1A2 (Homo sapiens), sequence (P05177 whole entry, looked up): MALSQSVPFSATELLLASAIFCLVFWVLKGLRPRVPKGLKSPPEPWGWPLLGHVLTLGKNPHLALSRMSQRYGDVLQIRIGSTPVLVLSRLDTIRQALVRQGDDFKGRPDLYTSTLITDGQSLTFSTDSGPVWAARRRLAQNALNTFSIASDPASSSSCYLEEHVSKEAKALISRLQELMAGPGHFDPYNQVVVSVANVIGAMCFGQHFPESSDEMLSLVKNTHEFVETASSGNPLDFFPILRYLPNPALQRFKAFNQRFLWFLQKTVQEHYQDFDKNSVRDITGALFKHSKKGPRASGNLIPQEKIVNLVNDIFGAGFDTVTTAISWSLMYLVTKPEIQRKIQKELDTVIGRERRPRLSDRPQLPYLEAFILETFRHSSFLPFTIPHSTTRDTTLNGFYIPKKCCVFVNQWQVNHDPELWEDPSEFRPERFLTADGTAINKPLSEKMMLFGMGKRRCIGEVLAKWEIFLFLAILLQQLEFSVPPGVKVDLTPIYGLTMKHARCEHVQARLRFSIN

Test [4] in a line: NFAT Signaling Pathway (AID 444).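 Also: carbachol stimulus at about its EC50 of 1 µM final; % is scaled to controls: 0 for no effect and ±100 for the full control effect.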 To be noted: Jurkat NFAT-bla M1, carbachol, beta-lactamase ratio, 5 h; at 7.69 µM (top of the series) unless noted. In a few lines: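 Jurkat cells with NFAT-driven β-lactamase reporter and co-expressed M1 receptor, stimulated with carbachol (final 1 uM, ~EC50), compound titration, 5 h at 37 °C. CCF4 loaded 1 h at RT; 460/530 nm ratio gave %activity and AC50.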

Test [5] in a line: Stat Signaling Pathway (AID 446).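 Also: ME-180 cervical cancer cells given 40 pM IL-6 alongside compound; SIE-controlled beta-lactamase reporter measured as 460/530 nm FRET emission ratio; % is scaled to controls: 0 for no effect and ±100 for the full control effect.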 To be noted: ME-180 (cervical carcinoma) SIE beta-lactamase reporter, IL-6 stimulated, 5 h; at 7.69 µM (top of the series) unless noted. In short, it runs like this: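 Emission at 460 and 530 nm (excitation 405 nm) reports SIE-controlled beta-lactamase in ME-180 cells. Cells received compound with 40 pM IL-6 for 5 hrs at 37 C; data scaled between 300 pM IL-6 and 125 nM JAK-inhibitor controls.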

Test [6] concerns the target Mitogen-activated protein kinase 10 (Mus musculus) (UniProt Q61831). Briefly: JNK3 AlphaScreen Assay (AID 530).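 Also: kinase came from lysate of stimulated human HepG2 cells; signal reports phosphorylation of biotinylated GST-cJun 1-79 at Ser73 with 10 µM ATP; % is scaled to controls: 0 for no effect and ±100 for the full control effect.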 To be noted: JNK3 lysate, c-Jun phosphorylation; series mostly up to 57.1 µM. In short, it runs like this:
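Activity was read by AlphaScreen after JNK3-containing HepG2 lysate (cytokine pre-activated) phosphorylated biotinylated GST-cJun with 10 uM ATP at room temperature. Phospho-Ser73 cJun antibody with Protein-A acceptor beads provided detection.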
In general terms: Alpha assays give light when donor and acceptor beads are brought close together.

Test [7] concerns the target 3',5'-cyclic-AMP phosphodiesterase 4B (Homo sapiens) (UniProt Q07343). Briefly: qHTS Assay for Inhibitors of PDE-IV (AID 607; active = well fitted activation curve with a large enough effect in the main read-out, with a control signal flat, not every such curve was filed as active; also: % of control where 0% means no effect). To be noted: HEK293 ACTOne CNG channel cells, membrane potential fluorescence; series mostly up to 22.9 µM. In a few lines: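 The readout is membrane depolarisation from a cAMP-sensing CNG channel, detected with a potential dye at ex 535/em 590. Cells were HEK293-derived (endogenous PDE-IV) at 1000 cells/well, titrated up to 22.9 uM final.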

The target of test [8] is Cytochrome P450 3A4 (Homo sapiens) (UniProt P08684). Briefly: qHTS Assay for Activators of Cytochrome P450 3A4 (AID 885; active = well fitted curve in the direction sought with a large enough effect; an effect the other way counts as inactive or inconclusive; also: nearly all actives have a fitted effect of over 65% in size). The settings on record: recombinant CYP3A4, Luciferin-PPXE luminescence, 60 min; series mostly up to 57.1 µM. In a few lines:
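Activators are scored by enhanced luminescence from CYP3A4 conversion of luciferin-PPXE (25uM, equal to KM) to luciferin, after 60 min at RT with an NADPH-regenerating system.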
Background: Quantitative high-throughput screening tests each substance at several concentrations.

Test [9] addresses Cytochrome P450 2D6 (Homo sapiens) (UniProt P10635). Kind of test: qHTS Assay for Inhibitors and Substrates of Cytochrome P450 2D6 (AID 891; active = well fitted curve in the direction sought with a large enough effect; an effect the other way counts as inactive or inconclusive; also: potency is read from the fitted curve at half-maximal effect; nearly all actives have a fitted effect of over 60% in size). The settings on record: recombinant CYP2D6, luciferin-ME EGE luminescence; series mostly up to 57.1 µM. In short, it runs like this: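 Luminescent read-out of luciferin formed by 5 nM human CYP2D6 demethylating 30 uM Luciferin-ME EGE (Km level) over 60 min at room temperature after NADPH regeneration addition. Data normalized to full inhibition by 1.43 uM quinidine.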

The nature of test [10]: qHTS Assay for Lipid Storage Modulators (AID 1519; calls by dose curve). The settings on record: Drosophila S3 cells, BODIPY lipid droplet/cell ratio, laser cytometry, cells loaded with oleic acid; for activity change, negative = inhibition: at 57.5 µM (top of the series). In a few lines:
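Cells seeded at 5,000 per well were treated with compounds over a concentration series and loaded with oleic acid (400 uM, as added). Lipid droplet fluorescence (488 nm excitation, 500-530 nm channel) was read by laser-scanning cytometry and normalized to 20 uM Triacsin C.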

A short description of test [11]: Primary qHTS for small molecule stabilizers of the endoplasmic reticulum resident proteome: Secreted ER Calcium Modulated Protein (SERCaMP) assay (AID 1508630; active = well fitted curve in the direction sought with a large enough effect; an effect the other way counts as inactive or inconclusive; also: % is scaled to controls: 0 for no effect and ±100 for the full control effect). The settings on record: SH-SY5Y GLuc-SERCaMP (Gaussia luciferase released on ER calcium loss) secretion, thapsigargin, luminescence; series mostly up to 38.4 µM. In a few lines: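 The SH-SY5Y reporter protocol was run at 3 concentrations up to 38.3 uM (primary) or 11 concentrations (follow-up): 16 h compound, 100 nM thapsigargin for 4 h, then extracellular luciferase luminescence.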

In test [12] the target is Glucocorticoid receptor (Homo sapiens) (UniProt P04150). Kind of test: GR-EFC Redistribution (AID 451; calls by dose curve; also: potency is read from the fitted curve at half-maximal effect). To be noted: CHO-K1 GR-EFC translocation, beta-gal luminescence, 2 h. In a few lines:
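CHO-K1 cells expressing nuclear EA and GR-ED fragments of b-gal; compounds titrated up to 46 uM final, 2 h at 37 C. GR nuclear translocation read as complemented b-gal luminescence after 1 h RT detection.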

[13] abbreviates: measured here: cell count channel max response.
The mark [14] stands for this setting: measured here: lipid channel max response.

Records with an inconclusive call do not appear. Calls of active or inactive are those of the source. Unless noted, calls follow the shape of the dose curve; as a rule, active = well fitted curve in either direction with a large enough effect (not every such curve was filed as active); inconclusive = small, poorly fitted or top-dose-only effect, or another doubt; inactive = flat fitted curve, though single readings scatter. A value given as a limit tells only on which side of the number the result lay.

The values below come from PubChem BioAssay (NCATS).

Cytochrome P450 3A4 (Homo sapiens), sequence (P08684 whole entry, looked up): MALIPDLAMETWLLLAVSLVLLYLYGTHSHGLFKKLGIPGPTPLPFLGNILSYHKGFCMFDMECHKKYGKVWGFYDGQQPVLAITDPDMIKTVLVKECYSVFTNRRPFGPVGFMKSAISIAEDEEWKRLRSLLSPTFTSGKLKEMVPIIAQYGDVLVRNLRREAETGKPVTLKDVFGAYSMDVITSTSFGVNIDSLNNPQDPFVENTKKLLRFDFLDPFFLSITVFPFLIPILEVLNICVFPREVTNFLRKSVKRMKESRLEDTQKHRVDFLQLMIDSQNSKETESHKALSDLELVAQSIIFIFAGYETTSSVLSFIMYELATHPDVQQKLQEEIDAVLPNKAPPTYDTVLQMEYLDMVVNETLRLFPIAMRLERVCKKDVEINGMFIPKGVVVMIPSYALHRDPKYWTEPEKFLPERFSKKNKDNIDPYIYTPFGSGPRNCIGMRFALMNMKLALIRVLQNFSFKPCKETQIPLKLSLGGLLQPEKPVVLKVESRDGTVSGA
3',5'-cyclic-AMP phosphodiesterase 4B (Homo sapiens), sequence (Q07343 whole entry, looked up): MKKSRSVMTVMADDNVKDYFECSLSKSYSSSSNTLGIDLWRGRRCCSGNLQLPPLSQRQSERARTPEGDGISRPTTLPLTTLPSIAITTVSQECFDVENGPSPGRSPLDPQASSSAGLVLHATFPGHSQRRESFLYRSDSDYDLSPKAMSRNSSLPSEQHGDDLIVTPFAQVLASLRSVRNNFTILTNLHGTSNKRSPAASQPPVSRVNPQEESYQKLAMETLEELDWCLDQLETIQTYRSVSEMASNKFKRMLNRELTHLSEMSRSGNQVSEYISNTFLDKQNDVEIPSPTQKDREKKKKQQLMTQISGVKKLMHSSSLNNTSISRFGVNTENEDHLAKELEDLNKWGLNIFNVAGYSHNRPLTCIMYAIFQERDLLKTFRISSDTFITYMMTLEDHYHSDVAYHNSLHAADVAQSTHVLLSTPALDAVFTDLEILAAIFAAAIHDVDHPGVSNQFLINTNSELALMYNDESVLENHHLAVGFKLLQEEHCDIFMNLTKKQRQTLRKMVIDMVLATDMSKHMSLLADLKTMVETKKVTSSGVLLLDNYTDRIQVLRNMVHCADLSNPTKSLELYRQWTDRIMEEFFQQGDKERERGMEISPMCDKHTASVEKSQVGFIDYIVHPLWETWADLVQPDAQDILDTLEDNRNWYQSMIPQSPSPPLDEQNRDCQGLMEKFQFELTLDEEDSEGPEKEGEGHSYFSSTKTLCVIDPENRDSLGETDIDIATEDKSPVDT
Cytochrome P450 2D6 (Homo sapiens), sequence (P10635 whole entry, looked up): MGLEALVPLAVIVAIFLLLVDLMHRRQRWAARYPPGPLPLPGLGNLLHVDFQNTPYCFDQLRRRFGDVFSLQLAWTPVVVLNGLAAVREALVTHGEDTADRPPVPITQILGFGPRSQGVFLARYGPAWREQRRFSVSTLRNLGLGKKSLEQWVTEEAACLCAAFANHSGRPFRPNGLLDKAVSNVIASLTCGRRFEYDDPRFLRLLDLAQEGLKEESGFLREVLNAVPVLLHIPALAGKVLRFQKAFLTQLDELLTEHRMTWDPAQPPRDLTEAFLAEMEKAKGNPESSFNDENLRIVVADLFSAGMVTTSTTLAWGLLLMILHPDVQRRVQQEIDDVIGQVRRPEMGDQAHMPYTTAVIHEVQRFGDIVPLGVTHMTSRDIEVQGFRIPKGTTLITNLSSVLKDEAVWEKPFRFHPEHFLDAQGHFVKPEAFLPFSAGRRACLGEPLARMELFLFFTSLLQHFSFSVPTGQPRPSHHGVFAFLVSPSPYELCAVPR
Glucocorticoid receptor (Homo sapiens), sequence (P04150 whole entry, looked up, the tested form may be a part): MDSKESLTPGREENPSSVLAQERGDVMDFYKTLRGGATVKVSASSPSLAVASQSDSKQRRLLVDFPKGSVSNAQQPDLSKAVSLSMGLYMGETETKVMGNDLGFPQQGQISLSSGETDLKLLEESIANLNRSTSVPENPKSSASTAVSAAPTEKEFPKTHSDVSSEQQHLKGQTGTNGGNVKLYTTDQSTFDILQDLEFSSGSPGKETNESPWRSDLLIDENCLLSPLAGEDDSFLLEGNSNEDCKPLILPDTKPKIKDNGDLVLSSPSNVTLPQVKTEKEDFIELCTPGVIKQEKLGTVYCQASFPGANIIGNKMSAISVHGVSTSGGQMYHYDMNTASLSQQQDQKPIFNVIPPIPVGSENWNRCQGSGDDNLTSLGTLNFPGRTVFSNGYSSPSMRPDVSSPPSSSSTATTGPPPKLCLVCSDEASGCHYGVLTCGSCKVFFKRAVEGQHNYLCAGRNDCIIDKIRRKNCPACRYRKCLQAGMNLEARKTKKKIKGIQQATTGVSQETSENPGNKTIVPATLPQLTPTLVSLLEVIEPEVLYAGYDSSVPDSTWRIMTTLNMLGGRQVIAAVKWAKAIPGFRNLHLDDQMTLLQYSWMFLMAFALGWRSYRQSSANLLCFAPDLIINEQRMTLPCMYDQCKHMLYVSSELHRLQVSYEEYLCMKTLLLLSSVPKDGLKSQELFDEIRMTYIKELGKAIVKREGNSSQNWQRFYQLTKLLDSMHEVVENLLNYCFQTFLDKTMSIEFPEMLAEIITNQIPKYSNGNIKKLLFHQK

`COCC(=O)N1CCC[C@@]2(CCN(Cc3ccccc3)C2)C1`: the Potency in test [1] was > 11.4 µM (inactive); in test [9], 6.31 µM (active). The activity change, negative = inhibition is -0.884% (inactive) in [2], 19.9% (inactive) in [4] and 4% (inactive) in [10]. The Potency result in test [3], in [7], in [8] and in test [11] was “inactive” in each case. Further, the activity, negative = inhibition in test [5] is 7.86% (inactive). Besides, the molecule was called inactive in [6]. The values for the max response in test [10] (setting [13]) and in test [10] (setting [14]) were 6.62% and 13.4%, respectively.
Regarding `CC(=O)N1CCC2(CCCN(C(c3ccccc3)c3ccccc3)C2)CC1`, the Potency in test [1] was > 11.4 µM (inactive); in [3] it was 15.8 µM (active); in test [12] it was > 46 µM (inactive); in test [9], 7.94 µM (active). Moreover, the results for the activity change, negative = inhibition in test [2], in [4] and in test [10] were -12.2% (inactive), 28.1% (inactive) and 6.41% (inactive), respectively. Moreover, the activity, negative = inhibition in test [5] was 17.6% (inactive). Further, the molecule was classed as inactive in test [6]. Also, the max response was 3.3% in test [10] (setting [13]) and 12.6% in test [10] (setting [14]). For the same molecule, in [11], the Potency entry is “inactive”.
`c1ccc(-c2cccc(N3CC[C@@]4(CCCNC4)C3)c2)cc1`: the Potency was > 11.4 µM (inactive) in test [1], 12.6 µM (active) in test [3] and > 46 µM (inactive) in test [12]. The activity change, negative = inhibition was 1.23% (inactive) in test [2], 6.24% (inactive) in test [4] and 1.77% (inactive) in test [10]. In addition, in [5], the activity, negative = inhibition was -6.03% (inactive). Further, the Potency result in test [7], in [8] and in test [11] was “inactive” in each case. Further, the max response in test [10] (setting [13]) was -28.1%; in [10] (setting [14]), -22.7%.
`CC(=O)N1CCC2(CC1)CN(Cc1ccccc1)C2`: the Potency in [1] was > 11.4 µM (inactive). In addition, the figures for the activity change, negative = inhibition in [2], in test [4] and in test [10] were 9.85% (inactive), 0.306% (inactive) and -0.469% (inactive), respectively. Besides, the Potency entry in [3], in test [7] and in test [11] was “inactive” each time. Moreover, the activity, negative = inhibition in test [5] is -5.51% (inactive). For the same molecule, the call in test [6] was inactive. Further, the max response in test [10] (setting [13]) was -1.63%; in test [10] (setting [14]) it was -1.86%.
For the molecule `COc1ccc(NC(=O)N2CCCC3(CCN(S(C)(=O)=O)CC3)C2)cc1`, in test [1], the Potency is > 11.4 µM (inactive). Besides, the activity change, negative = inhibition in test [2] was -11.2% (inactive); in test [4], 21.9% (inactive); in test [10], 3.48% (inactive). The Potency entry in test [3], in [7], in [8] and in test [11] was “inactive” in each case. Besides, in test [5], the activity, negative = inhibition is 17.2% (inactive). Besides, the molecule was called inactive in [6]. For the same molecule, the max response in test [10] (setting [13]) is -9.3%; in test [10] (setting [14]), -4.34%.
Consider `CC(C)CN1CC[C@@]2(CCCN(C(=O)c3csnn3)C2)C1`, for which the Potency was > 11.4 µM (inactive) in test [1] and 0.501 µM (active) in test [9]. For the same molecule, the results for the activity change, negative = inhibition in test [2], in test [4] and in [10] were -0.149% (inactive), -1.84% (inactive) and 1.65% (inactive), respectively. For the same molecule, the Potency result in [3], in [7], in [8] and in test [11] was “inactive” throughout. In addition, the activity, negative = inhibition in [5] is 5.64% (inactive). The molecule was called inactive in [6]. Also, the max response in [10] (setting [13]) is -1.75%; in test [10] (setting [14]), 2.01%.
